Test [1] in a line: qHTS assay to identify small molecule antagonists of the sonic hedgehog signaling (Shh) pathway (AID 1259369). Note: nearly all actives have a fitted effect of over 45% in size. Note: potency is the fitted concentration of half-maximal effect. In short, it runs like this:
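NIH/3T3-derived Gli1-Luc reporter cells plated 4 h, dosed with compound, then stimulated with conditioned medium for 24 h at 37 C. Firefly luciferase luminescence read after 30 min with detection reagent at room temperature.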

Test [2] addresses Estrogen receptor beta (Homo sapiens) (UniProt Q92731). The experiment in a line: qHTS assay to identify small molecule agonists of the estrogen receptor beta (ER-beta) signaling pathway (AID 1259377; active = well fitted activation curve with a large enough effect in the signal ratio in the repeat runs, not every such curve was filed as active; the % refers to the signal ratio). In short, it runs like this:
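In HEK293T cells bearing a UAS-beta-lactamase reporter under ER-beta control, DMSO-delivered compounds were incubated for 16 hr at 37C. Activity was detected as fluorescence 2 hours after LiveBLAzer B/G FRET substrate addition.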

Test [3] shares this target. Kind of test: qHTS assay to identify small molecule antagonists of the estrogen receptor beta (ER-beta) signaling pathway (AID 1259378; active = well fitted inhibition curve with a large enough effect in the signal ratio in the repeat runs, not every such curve was filed as active; the % refers to the signal ratio). The method in brief:
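ER-beta-UAS-bla HEK293T (GripTite) cells in 2% charcoal-stripped FBS medium were preincubated 6 hr at 37C, dosed with compound, then stimulated with 1 nM E2 (final) for 16 hr; beta-lactamase reporter read by B/G FRET fluorescence after 2 hr substrate loading.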
For orientation: In qHTS, concentration-response curves come from the screen itself.

Test [4] can be described thus: qHTS assay to identify small molecule agonists of the androgen receptor (AR) signaling pathway in the presence of an antagonist - cell viability counter screen (AID 1259379; active = well fitted curve in the direction sought with a large enough effect in the repeat runs; an effect the other way counts as inactive or inconclusive;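 note: MDA-kb2 human breast cancer cells carrying an MMTV luciferase reporter; series mostly up to about 92 µM; nearly all actives have a fitted effect of over 25% in size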). The method in brief: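 MDA-kb2 cells (MMTV-luciferase, AR/GR), 3,000/well, 5 h attachment, then 3.0 µM nilutamide (final) and compounds at 15 concentrations. Viability by CellTiter-Fluor fluorescence after 16 h at 37 °C, 0% CO2, in the reporter wells.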

A short description of test [5]: qHTS assay to identify small molecule agonists of the estrogen receptor beta (ER-beta) signaling pathway - cell viability counter screen (AID 1259380; active = well fitted curve in the direction sought with a large enough effect in the repeat runs; an effect the other way counts as inactive or inconclusive; note: nearly all actives have a fitted effect of over 30% in size; note: potency is the fitted concentration of half-maximal effect). In short, it runs like this: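 ER-beta-UAS-bla HEK293T cells in medium with 2% charcoal-stripped FBS, pre-incubated 6 hr, then treated 16 hr at 37C. Cytotoxicity read in the same wells by CellTiter-Glo luminescence after 30 min at room temperature.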

Test [6] is described as follows: qHTS assay to identify small molecule antagonists of the estrogen receptor beta (ER-beta) signaling pathway - cell viability counter screen (AID 1259382; active = well fitted curve in the direction sought with a large enough effect in the repeat runs; an effect the other way counts as inactive or inconclusive; note: series mostly up to about 92 µM; nearly all actives have a fitted effect of over 55% in size). The method in brief:
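ER-beta-UAS-bla HEK293T cells in 2% charcoal-stripped FBS medium, treated with compound plus 1 nM 17-beta-estradiol for 16 h at 37C. Viability read by CellTiter-Glo luminescence after 30 min at room temperature in the same wells.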

Test [7] addresses Estrogen receptor (Homo sapiens) (UniProt P03372). Kind of test: qHTS assay to identify small molecule agonists of the estrogen receptor alpha (ER-alpha) signaling pathway in the presence of an antagonist (AID 1259383). Note: top concentration of the series differs between compounds; nearly all actives have a fitted effect of over 15% in size. The method in brief: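 VM7Luc4E2 cells express endogenous full-length ER-alpha with an ERE-luciferase reporter and were hormone-deprived for 5 days. Compounds at 15 concentrations were added with 10.0nM ICI-182,780 for 22hr at 37C. Luminescence was read with ONE-Glo.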

Test [8] is described as follows: qHTS assay to identify small molecule agonists or antagonists of the thyroid stimulating hormone receptor (TSHR) signaling pathway - wild type cell line counter screen (AID 1259384). The method in brief: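 Wild-type HEK293 cells were plated 18 h at 37 C/5% CO2, pin-dosed with compound plus Ro20-1724 medium, held 30 min at room temperature, then given cAMP-d2 and anti-cAMP-cryptate; fluorescence was read after 1 h. Fifteen concentrations, triplicate.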

Test [9] addresses Thyrotropin receptor (Homo sapiens) (UniProt P16473). The experiment in a line: qHTS assay to identify small molecule antagonists of the thyroid stimulating hormone receptor (TSHR) signaling pathway (AID 1259385). Note: nearly all actives have a fitted effect of over 20% in size. In short, it runs like this: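 TSHR-HEK293 cells were plated and held 18 h at 37C/5% CO2, then given compound plus Ro20-1724 and stimulated with TSH at 1.5 ng/mL final. After 30 min at room temperature, cAMP was detected with cAMP-d2/anti-cAMP-cryptate (1 h) by fluorescence.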

Test [10] is described as follows: qHTS assay to identify small molecule agonists of the estrogen receptor alpha (ER-alpha) signaling pathway in the presence of an antagonist - cell viability counter screen (AID 1259386; active = well fitted curve in the direction sought with a large enough effect in the repeat runs; an effect the other way counts as inactive or inconclusive;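 note: series mostly up to about 92 µM; cells exposed to compounds for 22 h at 37 °C before the viability read; nearly all actives have a fitted effect of over 30% in size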). In short, it runs like this:
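Cell viability in VM7Luc4E2 cells (endogenous full-length ER-alpha) measured by CellTiter-Fluor fluorescence in the same wells as the luciferase screen. Cells pre-cultured 5 days in charcoal-stripped serum, then treated 22 h with compounds at 15 concentrations plus 10.0nM ICI-182,780.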

Test [11] has as its target Progesterone receptor (Homo sapiens) (UniProt P06401). Kind of test: qHTS assay to identify small molecule agonists of the progesterone receptor (PR) signaling pathway (AID 1346784). Note: nearly all actives have a fitted effect of over 30% in size. In short, it runs like this: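 Using charcoal-stripped serum (2%) to limit endogenous steroids, PR-UAS-bla HEK 293T cells received compounds for 16 hr at 37C after 6 hr plating; beta-lactamase FRET fluorescence was recorded following 2 hr substrate loading at room temperature.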

For test [12] the target is unchanged. Kind of test: qHTS assay to identify small molecule antagonists of the progesterone receptor (PR) signaling pathway (AID 1346795; active = well fitted inhibition curve with a large enough effect in the signal ratio in the repeat runs, not every such curve was filed as active; the % refers to the signal ratio). In short, it runs like this:
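Inhibition of R5020-induced (1 nM final) beta-lactamase reporter signal in PR-UAS-bla HEK293T cells was scored by FRET fluorescence after overnight (16 hr) compound treatment.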

A short description of test [13]: qHTS assay to identify small molecule antagonists of the progesterone receptor (PR) signaling pathway - cell viability counter screen (AID 1346798; active = well fitted curve in the direction sought with a large enough effect in the repeat runs; an effect the other way counts as inactive or inconclusive; note: series mostly up to about 92 µM; nearly all actives have a fitted effect of over 50% in size). The method in brief: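 ATP content as viability readout: CellTiter-Glo luminescence, 30 min room temperature, in PR-UAS-bla HEK293T cells after 16 hr compound/R5020 treatment at 37C and 5% CO2.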
The nature of test [14]: qHTS assay to identify small molecule agonists of the progesterone receptor (PR) signaling pathway - cell viability counter screen (AID 1346799). Note: nearly all actives have a fitted effect of over 45% in size. In short, it runs like this:
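Cytotoxicity in PR-bla HEK293T cells: 16 h compound, 37C; CellTiter-Glo added post-FRET read; luminescence after 30 min RT.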

Test [15] is described as follows: qHTS assay to identify small molecule antagonists of the TGF-beta/Smad signaling pathway - cell viability counter screen (AID 1346824; active = well fitted curve in the direction sought with a large enough effect in the repeat runs; an effect the other way counts as inactive or inconclusive; note: nearly all actives have a fitted effect of over 50% in size). In short, it runs like this:
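SBE-bla HEK 293T cells were plated overnight at 37 C, then given compounds in DMSO plus TGF-beta1 (added as 0.25 ng/mL solution) for 5 hr. After the bla read, CellTiter-Glo was added to the same wells and luminescence read after 30 min at room temperature.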

A short description of test [16]: qHTS assay to identify small molecule agonists of the TGF-beta/Smad signaling pathway - cell viability counter screen (AID 1346829; active = well fitted curve in the direction sought with a large enough effect in the repeat runs; an effect the other way counts as inactive or inconclusive; note: nearly all actives have a fitted effect of over 45% in size; note: potency is the fitted concentration of half-maximal effect). In short, it runs like this: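 Compound-treated SBE-bla HEK 293T cells (5 hr, 37 C) were assessed for viability with CellTiter-Glo in parallel with the reporter read.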
A short description of test [17]: qHTS assay to identify small molecule agonists of the TGF-beta/Smad signaling pathway (AID 1346859; active = well fitted activation curve with a large enough effect in the signal ratio in the repeat runs, not every such curve was filed as active; the % refers to the signal ratio; note: series mostly up to about 77 µM). The method in brief:
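Stable Smad binding element-beta-lactamase HEK 293T cells; 5 hr compound exposure at 37 C under 5% CO2; 2 hr room-temperature substrate step; fluorescence excited at 405 nm, collected at 460 nm and 530 nm.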

Test [18] has as its target Thyrotropin-releasing hormone receptor (Homo sapiens) (UniProt P34981). Kind of test: qHTS assay to identify small molecule antagonists of the thyrotropin-releasing hormone receptor (TRHR) signaling pathway (AID 1346877; active = well fitted inhibition curve with a large enough effect in the repeat runs, not every such curve was filed as active; note: series mostly up to about 51 µM). The method in brief:
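TRHR-expressing HEK293 cells loaded with calcium dye for 2 h at 37 C; compounds pre-incubated 5 min at room temperature before TRH challenge at 1 nM final. Intracellular calcium fluorescence read kinetically for 3 min; 15 concentrations in triplicate.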

Test [19] has the same target. Kind of test: qHTS assay to identify small molecule agonists of the thyrotropin-releasing hormone receptor (TRHR) signaling pathway (AID 1346891). Note: series mostly up to about 58 µM. The method in brief: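 In 1536-format, 1500 TRHR-Hek293 cells per well grew 18 h, took up calcium dye for 2 h at 37 °C, received compound, and were read kinetically; 15-point titrations, triplicates.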
In test [20] the target is Androgen receptor (Homo sapiens) (UniProt P10275). Kind of test: qHTS assay to identify small molecule agonists of the androgen receptor (AR) signaling pathway in the presence of an antagonist (AID 1259381). Note: nearly all actives have a fitted effect of over 15% in size. In short, it runs like this:
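MDA-kb2 cells carrying MMTV-luciferase (AR/GR responsive), 3,000 cells/well, co-treated with 3.0 uM nilutamide final. Compounds at 15 concentrations, 16 hr at 37C without CO2. Luciferase luminescence read after 30 min with ONE-Glo.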

Where “and” joins values, the source holds several entries; their conditions need not be identical. Identical values can stand only once. Inconclusive results are not listed. Some compounds were tested as several samples or in several runs, with calls that do not always agree. Calls of active or inactive are those of the source. Unless noted, calls come from the whole dose curve.

Thyrotropin-releasing hormone receptor (Homo sapiens), sequence (P34981 whole entry, looked up): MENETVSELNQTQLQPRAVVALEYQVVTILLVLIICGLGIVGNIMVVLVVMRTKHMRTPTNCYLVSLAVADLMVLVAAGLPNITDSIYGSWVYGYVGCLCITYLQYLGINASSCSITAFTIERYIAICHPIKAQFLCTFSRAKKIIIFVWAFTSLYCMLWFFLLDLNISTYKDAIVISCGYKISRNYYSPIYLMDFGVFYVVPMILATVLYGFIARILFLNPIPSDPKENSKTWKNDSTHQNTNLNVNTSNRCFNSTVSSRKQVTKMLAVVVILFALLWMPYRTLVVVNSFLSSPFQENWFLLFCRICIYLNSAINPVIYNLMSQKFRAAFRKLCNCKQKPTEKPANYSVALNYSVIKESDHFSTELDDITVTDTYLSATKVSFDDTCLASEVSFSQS
Estrogen receptor beta (Homo sapiens), sequence (Q92731 whole entry, looked up): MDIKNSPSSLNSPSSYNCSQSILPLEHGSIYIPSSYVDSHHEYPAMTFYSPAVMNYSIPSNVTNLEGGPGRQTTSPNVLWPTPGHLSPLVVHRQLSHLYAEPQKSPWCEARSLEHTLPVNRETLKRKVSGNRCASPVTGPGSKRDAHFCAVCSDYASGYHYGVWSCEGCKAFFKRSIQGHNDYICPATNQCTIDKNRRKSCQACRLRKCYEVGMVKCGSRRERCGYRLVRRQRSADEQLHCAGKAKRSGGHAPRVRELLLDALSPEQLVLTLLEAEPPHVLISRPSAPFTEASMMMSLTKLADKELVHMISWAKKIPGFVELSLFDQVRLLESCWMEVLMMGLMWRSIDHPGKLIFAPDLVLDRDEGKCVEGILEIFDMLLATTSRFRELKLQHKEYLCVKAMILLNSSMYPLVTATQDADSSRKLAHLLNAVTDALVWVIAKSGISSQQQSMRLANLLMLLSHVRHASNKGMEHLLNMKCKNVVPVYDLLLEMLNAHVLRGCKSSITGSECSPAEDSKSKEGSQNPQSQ
Thyrotropin receptor (Homo sapiens), sequence (P16473 whole entry, looked up): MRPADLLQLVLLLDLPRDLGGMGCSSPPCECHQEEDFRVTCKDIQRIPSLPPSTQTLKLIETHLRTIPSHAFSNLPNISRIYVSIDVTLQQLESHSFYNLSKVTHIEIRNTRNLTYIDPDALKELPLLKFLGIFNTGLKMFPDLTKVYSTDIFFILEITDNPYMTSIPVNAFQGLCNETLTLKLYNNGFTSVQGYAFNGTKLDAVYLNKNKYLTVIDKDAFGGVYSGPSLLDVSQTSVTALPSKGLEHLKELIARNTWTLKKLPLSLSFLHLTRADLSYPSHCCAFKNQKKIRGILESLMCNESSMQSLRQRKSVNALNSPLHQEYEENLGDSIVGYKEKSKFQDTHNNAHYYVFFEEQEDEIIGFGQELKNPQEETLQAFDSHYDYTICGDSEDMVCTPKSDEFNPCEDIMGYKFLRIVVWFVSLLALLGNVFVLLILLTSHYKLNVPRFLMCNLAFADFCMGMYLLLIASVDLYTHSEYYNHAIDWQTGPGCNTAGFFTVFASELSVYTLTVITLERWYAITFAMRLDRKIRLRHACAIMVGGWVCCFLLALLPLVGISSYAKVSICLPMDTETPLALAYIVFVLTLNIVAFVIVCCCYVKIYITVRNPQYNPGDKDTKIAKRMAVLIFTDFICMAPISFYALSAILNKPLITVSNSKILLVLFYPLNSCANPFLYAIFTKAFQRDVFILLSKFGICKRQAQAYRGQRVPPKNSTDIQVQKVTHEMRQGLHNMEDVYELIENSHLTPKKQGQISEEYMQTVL
Estrogen receptor (Homo sapiens), sequence (P03372 whole entry, looked up): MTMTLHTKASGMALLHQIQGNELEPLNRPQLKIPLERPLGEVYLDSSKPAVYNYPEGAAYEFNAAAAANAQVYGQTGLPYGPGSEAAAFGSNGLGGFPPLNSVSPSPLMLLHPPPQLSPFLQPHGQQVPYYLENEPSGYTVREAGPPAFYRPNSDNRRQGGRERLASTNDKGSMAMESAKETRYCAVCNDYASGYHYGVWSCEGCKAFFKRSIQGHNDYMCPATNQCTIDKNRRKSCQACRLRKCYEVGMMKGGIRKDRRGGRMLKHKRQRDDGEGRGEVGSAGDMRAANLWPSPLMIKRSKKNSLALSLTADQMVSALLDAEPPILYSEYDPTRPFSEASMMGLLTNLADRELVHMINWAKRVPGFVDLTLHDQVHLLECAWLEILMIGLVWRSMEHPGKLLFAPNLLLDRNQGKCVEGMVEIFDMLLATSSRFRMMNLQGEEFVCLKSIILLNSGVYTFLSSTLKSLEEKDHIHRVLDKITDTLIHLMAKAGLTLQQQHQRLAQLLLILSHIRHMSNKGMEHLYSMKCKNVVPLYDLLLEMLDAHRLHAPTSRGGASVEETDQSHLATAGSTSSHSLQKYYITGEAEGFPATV
Progesterone receptor (Homo sapiens), sequence (P06401 whole entry, looked up): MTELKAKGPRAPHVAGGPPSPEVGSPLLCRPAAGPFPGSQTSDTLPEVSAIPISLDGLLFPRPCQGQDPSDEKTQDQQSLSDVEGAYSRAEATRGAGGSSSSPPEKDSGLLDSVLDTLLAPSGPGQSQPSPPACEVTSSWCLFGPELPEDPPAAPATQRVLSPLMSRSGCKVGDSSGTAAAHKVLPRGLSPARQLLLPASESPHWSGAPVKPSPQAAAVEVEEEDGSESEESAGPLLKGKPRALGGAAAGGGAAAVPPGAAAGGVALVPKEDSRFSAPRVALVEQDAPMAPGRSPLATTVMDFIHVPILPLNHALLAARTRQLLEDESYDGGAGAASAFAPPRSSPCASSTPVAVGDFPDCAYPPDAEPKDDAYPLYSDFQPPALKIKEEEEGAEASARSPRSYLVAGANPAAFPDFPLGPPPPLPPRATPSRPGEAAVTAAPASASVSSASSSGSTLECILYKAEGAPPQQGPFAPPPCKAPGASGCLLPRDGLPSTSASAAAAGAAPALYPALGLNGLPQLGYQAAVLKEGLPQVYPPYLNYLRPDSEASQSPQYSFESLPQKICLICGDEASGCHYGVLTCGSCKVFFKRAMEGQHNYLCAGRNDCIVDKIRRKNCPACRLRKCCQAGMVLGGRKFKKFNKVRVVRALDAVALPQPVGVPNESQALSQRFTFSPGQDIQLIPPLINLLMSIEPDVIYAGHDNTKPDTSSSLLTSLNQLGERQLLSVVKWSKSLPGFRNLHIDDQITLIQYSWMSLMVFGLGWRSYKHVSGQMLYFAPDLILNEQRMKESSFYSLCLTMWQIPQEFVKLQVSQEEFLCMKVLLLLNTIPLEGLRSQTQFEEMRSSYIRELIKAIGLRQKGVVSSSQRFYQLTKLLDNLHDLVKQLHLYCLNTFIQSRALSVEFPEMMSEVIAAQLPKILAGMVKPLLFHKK
Androgen receptor (Homo sapiens), sequence (P10275 whole entry, looked up): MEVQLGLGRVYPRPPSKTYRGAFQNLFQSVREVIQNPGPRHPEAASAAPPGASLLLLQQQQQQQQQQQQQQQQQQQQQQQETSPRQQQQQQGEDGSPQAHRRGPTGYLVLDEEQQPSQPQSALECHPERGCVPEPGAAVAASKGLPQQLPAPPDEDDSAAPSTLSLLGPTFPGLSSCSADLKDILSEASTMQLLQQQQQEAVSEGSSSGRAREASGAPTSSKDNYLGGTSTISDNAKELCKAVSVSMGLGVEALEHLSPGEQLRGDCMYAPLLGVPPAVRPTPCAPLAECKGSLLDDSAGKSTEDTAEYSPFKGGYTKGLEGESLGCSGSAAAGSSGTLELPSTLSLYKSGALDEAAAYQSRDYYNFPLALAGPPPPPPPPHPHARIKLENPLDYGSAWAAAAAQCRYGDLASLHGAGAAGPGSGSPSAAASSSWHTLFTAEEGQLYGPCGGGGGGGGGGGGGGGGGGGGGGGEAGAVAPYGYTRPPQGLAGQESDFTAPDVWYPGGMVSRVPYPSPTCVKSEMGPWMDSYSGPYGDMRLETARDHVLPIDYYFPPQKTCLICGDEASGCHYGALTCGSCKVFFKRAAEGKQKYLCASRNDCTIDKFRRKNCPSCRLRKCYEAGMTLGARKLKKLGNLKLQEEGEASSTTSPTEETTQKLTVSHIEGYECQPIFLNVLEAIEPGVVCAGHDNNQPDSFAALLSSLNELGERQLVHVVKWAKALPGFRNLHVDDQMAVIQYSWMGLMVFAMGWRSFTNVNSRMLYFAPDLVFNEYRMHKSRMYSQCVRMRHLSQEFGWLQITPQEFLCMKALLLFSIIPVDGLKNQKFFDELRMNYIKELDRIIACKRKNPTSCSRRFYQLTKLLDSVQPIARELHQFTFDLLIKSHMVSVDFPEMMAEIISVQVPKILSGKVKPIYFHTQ

Turning to `CCCCCCCCCCCCCC(=O)O`, the Potency entry in [1], in [2], in [3], in test [4], in test [6] and in test [7] was “inactive” throughout. The Potency result in test [8], in test [9], in [10], in [11], in [12] and in test [13] was “inactive” throughout. Further, the Potency result in [14], in test [15], in test [16], in test [17] and in test [18] was “inactive” in each case. For the same compound, the Potency in [5] is 43.1 µM (active) and 61.1 µM (active). Further, the outcome in test [19] was inactive.

`CCc1cccc(O)c1`: the Potency result in test [1], in [2], in test [3], in test [4], in test [5] and in [6] was “inactive” in each case. In addition, the Potency result in test [7], in test [9], in [10], in [11], in test [12] and in test [13] was “inactive” throughout. Also, the Potency result in test [14], in test [15], in test [16], in [17] and in test [18] was “inactive” in each case. In addition, the result in test [19] was inactive.

Regarding `CCCN(CCC)C(=O)SCC`, the Potency result in test [1], in test [2], in [3], in test [4], in test [5] and in test [6] was “inactive” in each case. Moreover, the Potency entry in [7], in test [9], in test [10], in [11], in [12] and in test [13] was “inactive” in each case. Further, the Potency entry in test [14], in test [15], in [16], in test [17] and in test [18] was “inactive” throughout. In addition, the result in test [20] and in [19] was inactive.

Take `CC(C)(CO)CO`: the Potency entry in test [1], in test [2], in test [3], in test [4], in [5] and in test [6] was “inactive” throughout. In addition, the Potency entry in test [7], in test [8], in test [9], in test [10], in test [11] and in [12] was “inactive” each time. Further, the Potency entry in test [13], in [14], in test [15], in [16], in test [17] and in test [18] was “inactive” each time. Further, the outcome in test [20] and in test [19] was inactive.

For `CCc1cccc(CC)c1N`, the Potency result in [1], in test [2], in test [3], in [4], in test [5] and in test [6] was “inactive” each time. Besides, the Potency result in [7], in test [8], in [9], in [10], in [11] and in test [12] was “inactive” throughout. The Potency entry in [13], in test [14], in test [15], in test [16] and in test [17] was “inactive” throughout. Besides, the result in test [20] was inactive.

Take `CO[Si](CCCNCCN)(OC)OC`: the Potency in [1] is 8.76 µM (active) and inactive; in test [16], 31.4 µM (active) and inactive. Further, the Potency result in [2], in test [3], in test [4], in test [5], in test [6] and in test [8] was “inactive” in each case. The Potency entry in test [9], in test [10], in [11], in test [12], in test [13] and in test [14] was “inactive” throughout. The Potency entry in test [17] and in test [18] was “inactive” each time. The outcome in test [20] and in [19] was inactive.

For the compound `NC(=O)NC(N)=O`, the Potency result in [1], in test [2], in test [3], in [4], in [5] and in [6] was “inactive” each time. In addition, the Potency entry in [7], in test [8], in test [9], in test [10], in test [11] and in [12] was “inactive” each time. Further, the Potency result in [13], in [14], in [15], in [16], in [17] and in test [18] was “inactive” each time. In addition, the call in test [19] was inactive.

Source of the values: PubChem BioAssay (Tox21).
